The values below come from ChEMBL document CHEMBL4513146, “CO-ADD screening of Karazin Kharkiv National University (Ukraine) compounds”.

Entries with a potency or affinity are not part of this list.

This test has as its system Cryptococcus neoformans. Particulars: Concentration 32 ug.mL-1; ASSAY_TEST Inhibition of Fungal Growth; detection method Resazurin; Absorption (OD600-OD570); plate type 384well; NBS; CORNING #3640. For orientation: The colour change of resazurin is a common sign of viable cells or microbes.
A word on the Inhibition: it is the relative decrease from the control value, in per cent. Regarding `COc1cc(NC(=O)CSc2nnc3c(=O)n(-c4cccc(F)c4)ccn23)cc(OC)c1`, the Inhibition is reported as -8.34%.
The result for `O=C(Cn1nc2c(Oc3ccccc3)nccn2c1=O)Nc1ccc(Cl)cc1` reads -10.29%; that for `COc1ccc(NC(=O)Cn2nc3nc(Nc4ccc(F)cc4)ccn3c2=O)cc1Cl`, -6.17%.
`CCc1ccccc1NC(=O)Cn1nc2c(Sc3ccc(C)cc3C)nccn2c1=O`: the Inhibition is given as -23.87%.
`Cc1cc(Nc2ccc(F)cc2)nc2nn(Cc3cccc(C#N)c3)c(=O)n12`: the Inhibition is on record as -10.7%.
The value for `COc1cc(NC(=O)Cn2nc3ccc(-c4ccc(Cl)cc4)nn3c2=O)cc(OC)c1` was -13.03%.
The result for `COc1ccc(N(Cc2ccc(OC)c(F)c2)S(=O)(=O)c2ccc3nncn3c2)cc1` reads 0.06%; that for `COc1ccc(-c2cc3c4nnc(SCC(=O)NCc5ccccc5)n4ccn3n2)cc1`, -19.87%; that for `CCCCc1ccc(NC(=O)Cn2nc3ccc(C(=O)Nc4ccc(OC)cc4)cn3c2=O)cc1`, -8.8%.
The value for `CSc1cccc(NC(=O)Cn2c(=O)c3nnc(C(C)C)n3c3ccccc32)c1` was -18.2%.
Turning to `COc1ccc(Cl)cc1NC(=O)Cn1nc2ccc(Sc3ccccc3)nn2c1=O`, the Inhibition is listed as -15.66%.
The result for `O=C(Cn1nc2c3sc(N4CCCC4)nc3ncn2c1=O)Nc1ccc(C(F)(F)F)cc1` reads -9.31%.
The result for `CCN(CCCNC(=O)CCc1nnc2ccc(-c3ccc(C)c(C)c3)nn12)c1ccccc1` reads -7.8%; that for `CCCc1nnc2c(=O)n(CC(=O)Nc3ccc(C#N)cc3)c3ccccc3n12`, -7.04%; that for `CC(C)(C)Sc1ccc2nn(CC(=O)Nc3ccccc3Cl)c(=O)n2n1`, -25.66%.
The value for `Cc1ccc(NC(=O)CSc2nc3ccccc3n3c(C(C)C)nnc23)cc1Cl` was -22.27%; that for `CC(C)(C)S(=O)(=O)c1ccc2nn(CC(=O)Nc3ccc(Br)cc3)c(=O)n2n1` was -17.49%; that for `COc1ccc2[nH]cc(C(=O)CSc3nnc4c(=O)n(-c5cccc(Cl)c5C)ccn34)c2c1` was -9.58%.
As for `Cc1cccc(NC(=O)Cn2nc3ccc(-c4ccccc4)nn3c2=O)c1`, the Inhibition is -14.95%.
Take `O=C(Cn1nc2c(SCc3ccccc3)nccn2c1=O)NC1CCCC1`: the Inhibition is listed as -3.97%.
The result for `COc1ccccc1NC(=O)Cn1nc2c3c4c(sc3ncn2c1=O)CCCC4` reads -22.92%; that for `CCc1nnc2c(SCC(=O)Nc3ccc(C(C)=O)cc3)nc3ccccc3n12`, -19.53%.
As to `CC(C)c1ccc(NC(=O)Cn2nc3ccc(SCc4ccc(Cl)cc4)nn3c2=O)cc1`, the Inhibition was -27.26%.
The result for `COc1ccc(C)cc1NC(=O)CSc1nc2ccccc2n2cnnc12` reads -3.58%.
With `O=S(=O)(c1cccn2cnnc12)N(Cc1ccc(F)cc1)c1ccc(F)cc1`, the Inhibition is reported as -6.17%.
The value for `COc1ccc(NC(=O)C(C)Sc2nnc3c(=O)n(-c4ccccc4)ccn23)cc1` (stereo not given) was -7.55%.
The value for `COc1ccccc1NC(=O)Cn1nc2c3cc(-c4ccc(Cl)cc4)nn3ccn2c1=O` was -18.6%; that for `Cn1c(=O)c2sccc2n2c(=O)n(Cc3cccc(Br)c3)nc12` was -9.95%; that for `Cc1nnc2c(=O)n(CC(=O)Nc3ccc(C(C)C)cc3)c3ccccc3n12` was -14.04%.
The value for `Cc1cccc(C)c1NC(=O)Cn1nc2ccc(SCc3ccc(Cl)cc3)nn2c1=O` was -10.13%; that for `CCc1nnc2c(S(=O)(=O)N(Cc3cccc(OC)c3)c3ccccc3)cccn12` was -9.71%.
Consider `CCc1ccccc1Sc1nccn2c(=O)n(CC(=O)Nc3ccc(Br)cc3)nc12`, for which the Inhibition was -1.52%.
The result for `COc1cccc(-n2ccn3c(SCC(=O)c4ccc(OC)c(OC)c4)nnc3c2=O)c1` reads -8.41%; that for `COc1ccc(NC(=O)c2ccc3nn(CC(=O)Nc4cc(Cl)ccc4OC)c(=O)n3c2)cc1`, -8.79%; that for `Cc1ccc(-c2cc3c4nnc(CCC(=O)NCc5ccc(C(F)(F)F)cc5)n4ccn3n2)cc1C`, -31.79%.
The result for `O=C(CCc1nnc2c3cc(-c4ccc(F)cc4)nn3ccn12)NCc1ccccc1Cl` reads -27.21%; that for `Cc1ccc(NC(=O)CSc2nc3ccccc3n3cnnc23)c(Br)c1`, -26.85%.
`O=C(CCc1nnc2c(N3CCCCC3)nc3ccccc3n12)NCCc1ccc(Cl)cc1`: the Inhibition is -25.04%.
As for `O=C(Cn1nc2ccc(Sc3ccccc3)nn2c1=O)N1CCN(c2ccc(F)cc2)CC1`, the Inhibition is given as -5.51%.
For the compound `COC(=O)c1ccc(NC(=O)CSc2nnc3c4cc(-c5ccc(OC)cc5)nn4ccn23)cc1`, the Inhibition is listed as -25.69%.
